# Inconclusive results are not listed. Active and inactive are the calls of the source. Calls come from the whole dose curve; as a rule, active = well fitted curve in the direction sought with a large enough effect; inconclusive = small, poorly fitted or top-dose-only effect, or another doubt; inactive = no such curve, though single readings can be large; an effect the other way counts as inactive or inconclusive.
# Tests used:
# [1] = Quantitative High-Throughput drug screen in 47 multiple myeloma cell lines against the NCATS MIPE library collection: KMM1_JCRB cell viability assay (AID 1918960); note: nearly all actives have a fitted effect of over 30% in size;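 for viability (% of DMSO): 100% = DMSO-treated cells and 0% = medium-only wells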
# Outline: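 ATP readout (CellTiter-Glo), 48 h drug incubation, 37 °C/5% CO2, 500 cells per well; normalisation to DMSO (100%) and media-only (0%) controls.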
# [2] = Quantitative High-Throughput drug screen in 47 multiple myeloma cell lines against the NCATS MIPE library collection: Karpas417_ECACC cell viability assay (AID 1918961); settings: Karpas417 myeloma viability, CellTiter-Glo ATP luminescence, 48 h; viability (% of DMSO): at 45.8 µM (top of the series)
# Outline: (§1)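 Steps: seed 500 cells per well; pin-transfer MIPE 4.0 library; incubate 48 h at 37C, 5% CO2, humidified; add CellTiter-Glo, 5 min room temperature; read luminescence.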
# [3] = Quantitative High-Throughput drug screen in 47 multiple myeloma cell lines against the NCATS MIPE library collection: KHM11_PLB cell viability assay (AID 1918962); note: nearly all actives have a fitted effect of over 35% in size
# Outline: (§2)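 Luminescent ATP measurement with CellTiter-Glo gives viability, scaled between DMSO-only wells (100%) and media-only wells (0%). Cells, 500 per well, faced library compounds for 48 hours at 37C.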
# [4] = Quantitative High-Throughput drug screen in 47 multiple myeloma cell lines against the NCATS MIPE library collection: JIM3_ECACC cell viability assay (AID 1918963; note: nearly all actives have a fitted effect of over 35% in size)
# Outline: as §2
# [5] = Quantitative High-Throughput drug screen in 47 multiple myeloma cell lines against the NCATS MIPE library collection: INA6_PLB cell viability assay (AID 1918965; note: nearly all actives have a fitted effect of over 55% in size)
# Outline: as §1
# [6] = Quantitative High-Throughput drug screen in 47 multiple myeloma cell lines against the NCATS MIPE library collection: JJN3_DSMZ cell viability assay (AID 1918966; note: nearly all actives have a fitted effect of over 50% in size)
# Outline: (§3)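 Primary qHTS used for cherry-picking: cells at 500/well, library compounds for 48 h (37C, 5% CO2), luminescent ATP assay.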
# [7] = Quantitative High-Throughput drug screen in 47 multiple myeloma cell lines against the NCATS MIPE library collection: H1112_PLB cell viability assay (AID 1918967; note: nearly all actives have a fitted effect of over 30% in size)
# Outline: as §3
# [8] = Quantitative High-Throughput drug screen in 47 multiple myeloma cell lines against the NCATS MIPE library collection: Karpas25_ECACC cell viability assay (AID 1918968; note: nearly all actives have a fitted effect of over 35% in size)
# Outline: as §3
# [9] = Quantitative High-Throughput drug screen in 47 multiple myeloma cell lines against the NCATS MIPE library collection: KMS27_JCRB cell viability assay (AID 1918970); settings: KMS27 myeloma cells, CellTiter-Glo ATP viability, 48 h; viability (% of DMSO): at 45.8 µM (top of the series); note: nearly all actives have a fitted effect of over 30% in size
# Outline: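 Each line is seeded at 500 cells per well and treated with library compounds for 48 hours under 37 °C, 5% CO2. CellTiter-Glo is then added for 5 min at room temperature before median relative luminescence is recorded.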
# [10] = Quantitative High-Throughput drug screen in 47 multiple myeloma cell lines against the NCATS MIPE library collection: KMS12BM_JCRB cell viability assay (AID 1918971); note: nearly all actives have a fitted effect of over 35% in size
# Outline: (§4)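 Approved and investigational drugs from MIPE 4.0 were added by pin tool to 500 cells per well. After 48 hours at 37C, ATP-based CellTiter-Glo luminescence indicated remaining viability.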
# [11] = Quantitative High-Throughput drug screen in 47 multiple myeloma cell lines against the NCATS MIPE library collection: KMS20_JCRB cell viability assay (AID 1918973); note: nearly all actives have a fitted effect of over 45% in size
# Outline: as §3
# [12] = Quantitative High-Throughput drug screen in 47 multiple myeloma cell lines against the NCATS MIPE library collection: KMS26_JCRB cell viability assay (AID 1918975); note: nearly all actives have a fitted effect of over 45% in size
# Outline: as §4
# [13] = Quantitative High-Throughput drug screen in 47 multiple myeloma cell lines against the NCATS MIPE library collection: MMM1_PLB cell viability assay (AID 1918976); note: nearly all actives have a fitted effect of over 35% in size
# Outline: (§5)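 Inhibition of viability over 48 h was scored by ATP content (CellTiter-Glo) in 500-cell wells. Zero and full viability were defined by media-only and DMSO-only wells.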
# [14] = Quantitative High-Throughput drug screen in 47 multiple myeloma cell lines against the NCATS MIPE library collection: MOLP8_DSMZ cell viability assay (AID 1918977); note: nearly all actives have a fitted effect of over 45% in size
# Outline: as §5
# [15] = Quantitative High-Throughput drug screen in 47 multiple myeloma cell lines against the NCATS MIPE library collection: NCIH929_DSMZ cell viability assay (AID 1918978); note: nearly all actives have a fitted effect of over 35% in size
# Outline: as §5
# [16] = Quantitative High-Throughput drug screen in 47 multiple myeloma cell lines against the NCATS MIPE library collection: MM1S_ATCC cell viability assay (AID 1918980); note: nearly all actives have a fitted effect of over 45% in size
# Outline: as §5
# [17] = Quantitative High-Throughput drug screen in 47 multiple myeloma cell lines against the NCATS MIPE library collection: KMS12PE_JCRB cell viability assay (AID 1918972); note: nearly all actives have a fitted effect of over 30% in size
# Outline: as §1
# [18] = Quantitative High-Throughput drug screen in 47 multiple myeloma cell lines against the NCATS MIPE library collection: OCIMY1_PLB cell viability assay (AID 1918979); note: nearly all actives have a fitted effect of over 35% in size
# Outline: as §5
# [19] = Quantitative High-Throughput drug screen in 47 multiple myeloma cell lines against the NCATS MIPE library collection: JIM1_ECACC cell viability assay (AID 1918964)
# Outline: as §3
# [20] = Quantitative High-Throughput drug screen in 47 multiple myeloma cell lines against the NCATS MIPE library collection: KMS21BM_JCRB cell viability assay (AID 1918974); settings: ATP luminescence, 48 h; viability: at 45.8 µM (top of the series)
# Outline: as §3
# Potency is the fitted concentration of half-maximal effect.
smiles,measurement,setting,value
COc1c(C)cnc(Cn2cnc3c(Cl)nc(N)nc32)c1C,Potency,[1],0.059 µM (active)
same,Potency,[2],0.0235 µM (active)
same,Potency,[3],0.105 µM (active)
same,Potency,[4],0.148 µM (active)
same,Potency,[5],0.148 µM (active)
same,Potency,[6],0.166 µM (active)
same,Potency,[7],0.132 µM (active)
same,Potency,[8],0.209 µM (active)
same,Potency,[9],0.209 µM (active)
same,Potency,[10],0.187 µM (active)
same,Potency,[11],0.209 µM (active)
same,Potency,[12],0.209 µM (active)
same,Potency,[13],0.935 µM (active)
same,Potency,[14],0.0935 µM (active)
same,Potency,[15],0.187 µM (active)
same,Potency,[16],0.332 µM (active)
O=C(NCCCCN1CCOCC1)c1cc2ccccc2o1,Potency,[1],inactive
same,viability (% of DMSO),[2],159% (active)
same,Potency,[3],inactive
same,Potency,[4],inactive
same,Potency,[6],inactive
same,Potency,[7],inactive
same,Potency,[9],inactive
same,Potency,[10],0.0743 µM (active)
same,Potency,[17],inactive
same,Potency,[12],inactive
same,Potency,[15],inactive
same,Potency,[18],inactive
CN(C)CC[C@H](CSc1ccccc1)Nc1ccc(S(=O)(=O)NC(=O)c2ccc(N3CCN(Cc4ccccc4-c4ccc(Cl)cc4)CC3)cc2)cc1[N+](=O)[O-],Potency,[1],4.69 µM (active)
same,Potency,[2],0.0935 µM (active)
same,Potency,[3],5.26 µM (active)
same,Potency,[19],1.48 µM (active)
same,Potency,[5],18.7 µM (active)
same,Potency,[6],8.33 µM (active)
same,Potency,[7],0.0743 µM (active)
same,Potency,[9],0.0187 µM (active)
same,Potency,[10],0.187 µM (active)
same,Potency,[20],0.0833 µM (active)
same,Potency,[12],1.66 µM (active)
same,Potency,[13],0.526 µM (active)
same,Potency,[18],3.72 µM (active)
same,Potency,[16],1.66 µM (active)
COC(=O)Nc1ccc(-c2nc(N3CCOCC3)c3cnn(C4CCN(C(=O)OC)CC4)c3n2)cc1,Potency,[1],0.469 µM (active)
same,Potency,[2],0.059 µM (active)
same,Potency,[3],0.0833 µM (active)
same,Potency,[4],0.264 µM (active)
same,Potency,[5],0.0935 µM (active)
same,Potency,[6],0.935 µM (active)
same,Potency,[7],0.0662 µM (active)
same,Potency,[8],0.0187 µM (active)
same,Potency,[9],0.0833 µM (active)
same,Potency,[10],0.935 µM (active)
same,Potency,[17],1.66 µM (active)
same,Potency,[11],0.0148 µM (active)
same,Potency,[20],0.0526 µM (active)
same,Potency,[13],0.418 µM (active)
same,Potency,[14],1.48 µM (active)
same,Potency,[15],0.0372 µM (active)
same,Potency,[18],5.26 µM (active)
same,Potency,[16],0.0066 µM (active)
C=CC[N+]1([C@H]2C[C@H]3[C@@H]4CC[C@H]5C[C@H](O)[C@@H](N6CCOCC6)C[C@]5(C)[C@@H]4CC[C@]3(C)[C@H]2OC(C)=O)CCCC1,Potency,[1],inactive
same,Potency,[2],inactive
same,Potency,[3],inactive
same,Potency,[4],inactive
same,Potency,[5],inactive
same,Potency,[6],0.0053 µM (active)
same,Potency,[7],inactive
same,Potency,[9],inactive
same,Potency,[10],inactive
same,Potency,[17],inactive
same,Potency,[11],inactive
same,Potency,[16],18.7 µM (active)
